Records with an inconclusive call do not appear. Activity calls are given as the source filed them. The calls were made as follows, unless noted: active = hit-call score of the fitted dose curve at least 0.9, where 1 is the maximum; inactive = score below 0.9.
Assays:
[1] = ATG_GAL4_TRANS: Attagene TRANS-FACTORIAL HepG2 Assay for GAL4 (Internal Marker) (AID 2282976; active = hit-call score of the fitted dose curve at least 0.9, where 1 is the maximum); conditions: HepG2 Attagene TRANS GAL4 internal marker reporter
How it was run: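 RT-PCR/capillary electrophoresis readout of reporter mRNA. HepG2, transient MRTU transfection (GAL4-UAS reporters), 24 h compound exposure. Background-control endpoint, positive direction vs DMSO baseline.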

[2] = target: Estrogen-related receptor gamma (Homo sapiens) (UniProt P62508); assay: ATG_ERRg_TRANS: Attagene TRANS-FACTORIAL HepG2 Assay for human Estrogen-Related Receptor gamma (ERRg) (AID 2282977; active = hit-call score of the fitted dose curve at least 0.9, where 1 is the maximum;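 also: hits increase reporter signal over DMSO so potencies reflect activators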); conditions: HepG2 Attagene TRANS reporter, ERRg transactivation
Estrogen-related receptor gamma (Homo sapiens), sequence (P62508 whole entry, looked up, the tested form may be a part): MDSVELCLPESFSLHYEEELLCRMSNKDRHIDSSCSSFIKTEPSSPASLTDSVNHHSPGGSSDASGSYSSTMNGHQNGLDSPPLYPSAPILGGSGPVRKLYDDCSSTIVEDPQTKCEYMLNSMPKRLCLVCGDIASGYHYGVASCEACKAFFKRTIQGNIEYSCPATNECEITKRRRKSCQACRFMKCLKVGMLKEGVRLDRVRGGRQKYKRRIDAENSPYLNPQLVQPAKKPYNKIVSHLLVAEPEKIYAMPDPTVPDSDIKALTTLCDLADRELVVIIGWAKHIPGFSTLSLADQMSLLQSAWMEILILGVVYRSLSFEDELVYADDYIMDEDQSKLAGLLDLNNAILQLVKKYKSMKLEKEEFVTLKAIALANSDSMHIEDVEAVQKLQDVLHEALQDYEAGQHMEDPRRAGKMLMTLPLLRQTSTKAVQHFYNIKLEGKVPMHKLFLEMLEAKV
How it was run: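 Transient HepG2 transfectants, 24 h compound exposure, GAL4-UAS reporter mRNA by RT-PCR/6-FAM labelling/capillary electrophoresis; positive direction vs DMSO.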

[3] = ATG_M_06_TRANS: Attagene TRANS-FACTORIAL HepG2 Assay for M06 Transcription Factor (Internal Marker) (AID 2282983; active = hit-call score of the fitted dose curve at least 0.9, where 1 is the maximum); conditions: HepG2 Attagene TRANS M06 internal marker reporter
How it was run: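 After a 24 h chemical treatment of transfected HepG2, RNA underwent DNase I treatment, reverse transcription and reporter-specific PCR; labelled, HpaI-digested products were sized by capillary electrophoresis. Signal increase relative to DMSO defined activity.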

[4] = ATG_M_32_TRANS: Attagene TRANS-FACTORIAL HepG2 Assay for M32 Transcription Factor (Internal Marker) (AID 2282984; active = hit-call score of the fitted dose curve at least 0.9, where 1 is the maximum;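 also: transcript level of a background control reporter unit measured by RT-PCR and capillary electrophoresis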); conditions: HepG2 Attagene TRANS M32 internal marker reporter
How it was run: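 HepG2 cells transiently transfected with multiple GAL4-UAS reporter transcription units, dosed for 24 hours; reporter mRNA quantified by RT-PCR, 6-FAM primer extension, HpaI digestion and capillary electrophoresis. Gain-of-signal fitted versus DMSO baseline; internal background-control marker.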

[5] = target: Transcriptional activator Myb (Homo sapiens) (UniProt P10242); assay: ATG_Myb_CIS: Attagene CIS-FACTORIAL HepG2 Assay for human Myeloblastosis (Myb) Proto-Oncogene Transcription Factor (AID 2282986); conditions: HepG2 Attagene CIS-FACTORIAL Myb reporter transcription; actives raise or lower the signal
Transcriptional activator Myb (Homo sapiens), sequence (P10242 whole entry, looked up): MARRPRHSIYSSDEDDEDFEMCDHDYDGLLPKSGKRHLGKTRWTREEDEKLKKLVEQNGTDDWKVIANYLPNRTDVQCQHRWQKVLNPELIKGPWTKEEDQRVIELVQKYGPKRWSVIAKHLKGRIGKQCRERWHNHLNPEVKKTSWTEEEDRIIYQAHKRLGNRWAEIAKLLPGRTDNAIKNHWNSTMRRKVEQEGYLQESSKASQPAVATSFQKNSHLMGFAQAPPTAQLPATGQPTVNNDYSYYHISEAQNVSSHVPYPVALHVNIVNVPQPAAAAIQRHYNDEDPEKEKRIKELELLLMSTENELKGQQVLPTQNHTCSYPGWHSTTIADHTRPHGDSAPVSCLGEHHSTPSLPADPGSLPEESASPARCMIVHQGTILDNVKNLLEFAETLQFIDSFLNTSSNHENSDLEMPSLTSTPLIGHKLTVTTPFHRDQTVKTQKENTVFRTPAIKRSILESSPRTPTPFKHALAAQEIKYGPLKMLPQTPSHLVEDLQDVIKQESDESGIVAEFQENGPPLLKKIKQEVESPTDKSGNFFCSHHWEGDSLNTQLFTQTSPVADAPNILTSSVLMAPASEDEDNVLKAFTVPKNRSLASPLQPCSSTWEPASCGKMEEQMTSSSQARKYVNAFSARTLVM
How it was run: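 Endogenous transcription factor activity at a Myb-responsive cis element is reported in human liver HepG2 cells after 24 h chemical treatment. Reporter mRNA is detected by RT-PCR and capillary electrophoresis fluorescence, with DMSO as baseline.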

[6] = target: Nuclear respiratory factor 1 (Homo sapiens) (UniProt Q16656); assay: ATG_NRF1_CIS: Attagene CIS-FACTORIAL HepG2 Assay for human Nuclear Respiratory Factor 1 (NRF1) Orphan Gene (AID 2282987); conditions: HepG2 NRF1 cis-element reporter, Attagene multiplex; actives raise or lower the signal
Nuclear respiratory factor 1 (Homo sapiens), sequence (Q16656 whole entry, looked up): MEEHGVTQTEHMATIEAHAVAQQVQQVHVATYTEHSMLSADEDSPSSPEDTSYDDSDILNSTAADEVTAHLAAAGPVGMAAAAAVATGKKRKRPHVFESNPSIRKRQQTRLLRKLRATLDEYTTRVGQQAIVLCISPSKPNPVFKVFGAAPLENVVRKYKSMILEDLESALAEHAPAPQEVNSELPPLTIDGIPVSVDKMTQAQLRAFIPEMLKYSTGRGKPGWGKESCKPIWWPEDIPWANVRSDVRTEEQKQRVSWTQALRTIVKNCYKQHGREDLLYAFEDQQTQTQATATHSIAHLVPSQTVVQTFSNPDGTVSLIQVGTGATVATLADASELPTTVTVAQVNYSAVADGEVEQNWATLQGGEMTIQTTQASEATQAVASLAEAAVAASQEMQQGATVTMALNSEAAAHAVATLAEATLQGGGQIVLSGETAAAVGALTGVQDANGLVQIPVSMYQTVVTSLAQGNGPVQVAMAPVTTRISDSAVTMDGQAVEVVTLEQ
How it was run: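 Human hepatoma HepG2 cells carrying transfected promoter-regulated reporter units were incubated with test chemicals for 24 h. Reporter transcripts were measured by RT-PCR plus capillary electrophoresis, and endpoints derived by bidirectional fitting with DMSO as baseline.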

[7] = ATG_NFI_CIS: Attagene CIS-FACTORIAL HepG2 Assay for human Nuclear Factor I (NFI) (AID 2282989); conditions: HepG2 cis-regulatory reporter, NFI response element transcription; actives raise or lower the signal
How it was run: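 Cells: human liver HepG2, transiently transfected with promoter-regulated reporter transcription units. Exposure 24 h. Detection: fluorescent RT-PCR products separated by capillary electrophoresis, normalised to DMSO negative control.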

[8] = target: Myc proto-oncogene protein (Homo sapiens) (UniProt P01106); assay: ATG_Myc_CIS: Attagene CIS-FACTORIAL HepG2 Assay for human Myelocytomatosis (Myc) Proto-Oncogene Transcription Factor (AID 2282990); conditions: HepG2, Attagene cis-reporter transcription factor activity; actives raise or lower the signal
Myc proto-oncogene protein (Homo sapiens), sequence (P01106 whole entry, looked up): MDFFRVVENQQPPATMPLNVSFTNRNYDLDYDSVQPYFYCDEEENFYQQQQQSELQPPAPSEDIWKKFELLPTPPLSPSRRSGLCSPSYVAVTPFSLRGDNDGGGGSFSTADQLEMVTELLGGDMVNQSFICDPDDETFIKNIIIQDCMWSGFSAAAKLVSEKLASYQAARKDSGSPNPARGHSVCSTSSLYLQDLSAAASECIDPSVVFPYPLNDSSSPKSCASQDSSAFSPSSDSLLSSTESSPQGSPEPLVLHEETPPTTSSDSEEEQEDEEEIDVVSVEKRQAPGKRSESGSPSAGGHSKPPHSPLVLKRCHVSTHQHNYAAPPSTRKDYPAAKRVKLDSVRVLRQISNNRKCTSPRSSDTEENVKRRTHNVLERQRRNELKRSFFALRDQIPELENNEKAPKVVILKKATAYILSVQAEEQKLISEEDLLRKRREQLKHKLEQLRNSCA
How it was run: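 HepG2 cells transiently transfected with multiple cis-promoter-driven reporter transcription units, so endogenous TF activity is read. After 24 h compound exposure, reporter mRNA was quantified by RT-PCR, 6-FAM labelling, HpaI digestion and capillary electrophoresis; bidirectional fit versus DMSO.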

[9] = ATG_NRF2_ARE_CIS: Attagene CIS-FACTORIAL HepG2 Assay for human Nuclear Factor Erythroid 2 Related Factor 2 (NFR2) response to Antioxidant Response Elements (ARE) (AID 2282992); conditions: HepG2 Attagene ARE/NRF2 reporter, transcription factor activity; actives raise or lower the signal;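 as to AC50: reporter mRNA level measured by RT-PCR and capillary electrophoresis fluorescence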
How it was run: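 Cis-factorial assay: transfected HepG2 reporter library, 24 h dosing, mRNA readout via RT-PCR/CE; DMSO-referenced bidirectional analysis.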

[10] = ATG_Oct_MLP_CIS: Attagene CIS-FACTORIAL HepG2 Assay for human Octamer-Binding Transcription Factor (Oct) (AID 2282993); conditions: HepG2 Attagene cis-factorial Oct reporter, mRNA; actives raise or lower the signal
How it was run: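 HepG2, transient MRTU transfection, cis promoter elements; 24 h dosing; RT-PCR/CE fluorescence read-out of reporter mRNA; fit both directions vs DMSO.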

[11] = target: Cellular tumor antigen p53 (Homo sapiens) (UniProt P04637); assay: ATG_p53_CIS: Attagene CIS-FACTORIAL HepG2 Assay for human p53 Transcription Factor (AID 2282994); conditions: HepG2 p53 cis-element reporter, Attagene mRNA; actives raise or lower the signal
Cellular tumor antigen p53 (Homo sapiens), sequence (P04637 whole entry, looked up): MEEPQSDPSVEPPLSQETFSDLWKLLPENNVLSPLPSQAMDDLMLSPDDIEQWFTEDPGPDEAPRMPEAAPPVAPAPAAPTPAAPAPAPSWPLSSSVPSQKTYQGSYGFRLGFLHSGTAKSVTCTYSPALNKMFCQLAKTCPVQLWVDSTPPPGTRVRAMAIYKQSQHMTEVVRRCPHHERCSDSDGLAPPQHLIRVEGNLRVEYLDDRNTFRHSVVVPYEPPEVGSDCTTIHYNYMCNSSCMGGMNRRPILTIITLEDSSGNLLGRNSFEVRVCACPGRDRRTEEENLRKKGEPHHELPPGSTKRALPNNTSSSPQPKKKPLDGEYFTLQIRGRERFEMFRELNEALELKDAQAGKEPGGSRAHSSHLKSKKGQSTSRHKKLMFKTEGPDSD
How it was run: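 Using HepG2 hepatoma cells carrying cis-acting multiplexed reporters, mRNA induction is detected after a 24 h exposure. Gain- and loss-of-signal responses are fitted relative to DMSO-treated cells.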

[12] = BSK_3C_TissueFactor: BioMAP Diversity Plus: 3C Assay for Tissue Factor Biomarker Activity (AID 2282997); conditions: BioMAP 3C HUVEC, tissue factor biomarker readout; actives raise or lower the signal
How it was run: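 Human vascular primary cells (umbilical vein endothelium) received test chemical; Tissue Factor was determined by ELISA at 24 h, and both gain and loss of signal versus DMSO were fitted.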

[13] = BSK_3C_uPAR: BioMAP Diversity Plus: 3C Assay for Urokinase-type plasminogen activator receptor (uPAR) Biomarker Activity (AID 2282998); conditions: BioMAP 3C HUVEC, uPAR biomarker ELISA; actives raise or lower the signal
How it was run: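 A multiplexed primary-cell system built on human umbilical vein endothelium was used, with chemical present for 24 h before reading. Cell-surface uPAR was detected by ELISA; signal change in either direction counted against DMSO.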

[14] = target: Glucocorticoid receptor (Homo sapiens) (UniProt P04150); assay: ATG_GR_TRANS: Attagene TRANS-FACTORIAL HepG2 Assay for human Glucocorticoid Receptor (GR) (AID 2282978; active = hit-call score of the fitted dose curve at least 0.9, where 1 is the maximum;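 also: activators score as hits since higher reporter transcript over DMSO is fitted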); conditions: HepG2 Attagene TRANS GR reporter, mRNA transcription
Glucocorticoid receptor (Homo sapiens), sequence (P04150 whole entry, looked up): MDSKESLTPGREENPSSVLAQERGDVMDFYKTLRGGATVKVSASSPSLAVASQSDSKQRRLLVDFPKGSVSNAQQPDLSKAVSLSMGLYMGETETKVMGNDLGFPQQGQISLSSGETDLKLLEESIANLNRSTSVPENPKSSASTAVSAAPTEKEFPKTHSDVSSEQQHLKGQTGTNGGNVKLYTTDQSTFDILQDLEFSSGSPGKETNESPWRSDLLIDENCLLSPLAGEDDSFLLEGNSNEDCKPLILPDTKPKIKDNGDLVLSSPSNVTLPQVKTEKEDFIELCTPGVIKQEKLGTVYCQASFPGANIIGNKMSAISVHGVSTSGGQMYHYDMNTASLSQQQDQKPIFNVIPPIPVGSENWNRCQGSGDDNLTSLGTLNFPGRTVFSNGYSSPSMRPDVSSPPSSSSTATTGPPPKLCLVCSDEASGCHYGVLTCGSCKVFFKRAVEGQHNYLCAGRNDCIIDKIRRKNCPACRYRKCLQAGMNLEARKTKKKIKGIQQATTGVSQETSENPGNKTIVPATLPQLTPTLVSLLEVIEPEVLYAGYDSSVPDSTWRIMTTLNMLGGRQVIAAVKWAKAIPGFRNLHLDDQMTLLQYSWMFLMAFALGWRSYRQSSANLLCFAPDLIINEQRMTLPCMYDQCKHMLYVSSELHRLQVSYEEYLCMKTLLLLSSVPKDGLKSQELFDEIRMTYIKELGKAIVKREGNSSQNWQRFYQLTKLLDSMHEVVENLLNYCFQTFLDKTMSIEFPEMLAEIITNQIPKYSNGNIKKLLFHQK
How it was run: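 Multiplexed TRANS reporter system, HepG2; 24 h exposure; RNA → oligo(dT) RT → reporter-specific PCR → 6-FAM primer extension → HpaI cut → CE fluorescence. Gain-of-signal vs DMSO.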

[15] = target: Bile acid receptor (Homo sapiens) (UniProt Q96RI1); assay: ATG_FXR_TRANS: Attagene TRANS-FACTORIAL HepG2 Assay for Farnesoid X Receptor (FXR) (AID 2282979; active = hit-call score of the fitted dose curve at least 0.9, where 1 is the maximum;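 also: hits raise reporter mRNA above DMSO so AC50 marks FXR activation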); conditions: HepG2 Attagene TRANS FXR-GAL4 reporter transcription
Bile acid receptor (Homo sapiens), sequence (Q96RI1 whole entry, looked up, the tested form may be a part): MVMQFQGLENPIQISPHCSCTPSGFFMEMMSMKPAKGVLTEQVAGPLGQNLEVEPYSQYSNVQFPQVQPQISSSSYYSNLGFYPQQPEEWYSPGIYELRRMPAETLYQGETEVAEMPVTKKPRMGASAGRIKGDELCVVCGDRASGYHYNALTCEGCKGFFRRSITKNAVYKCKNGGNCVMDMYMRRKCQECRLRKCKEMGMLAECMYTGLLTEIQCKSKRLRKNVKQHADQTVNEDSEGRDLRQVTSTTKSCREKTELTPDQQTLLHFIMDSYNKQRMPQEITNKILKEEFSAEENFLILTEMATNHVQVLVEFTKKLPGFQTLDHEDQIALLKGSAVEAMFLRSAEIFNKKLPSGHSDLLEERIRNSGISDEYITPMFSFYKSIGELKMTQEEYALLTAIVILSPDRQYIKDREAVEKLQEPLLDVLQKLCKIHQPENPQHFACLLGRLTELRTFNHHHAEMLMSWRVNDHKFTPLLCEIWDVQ
How it was run: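 Read-out: fluorescent reporter transcripts quantified by capillary electrophoresis after RT-PCR of total RNA. Source cells were HepG2 transiently carrying chimeric NR-GAL4 plus GAL4-UAS reporter units, dosed 24 h. Activity fitted upward relative to DMSO baseline.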

[16] = target: Oxysterols receptor LXR-alpha (Homo sapiens) (UniProt Q13133); assay: ATG_LXRa_TRANS: Attagene TRANS-FACTORIAL HepG2 Assay for human Liver X Receptor alpha (LXRa) (AID 2282980; active = hit-call score of the fitted dose curve at least 0.9, where 1 is the maximum); conditions: HepG2 Attagene TRANS reporter, LXRa transactivation
Oxysterols receptor LXR-alpha (Homo sapiens), sequence (Q13133 whole entry, looked up, the tested form may be a part): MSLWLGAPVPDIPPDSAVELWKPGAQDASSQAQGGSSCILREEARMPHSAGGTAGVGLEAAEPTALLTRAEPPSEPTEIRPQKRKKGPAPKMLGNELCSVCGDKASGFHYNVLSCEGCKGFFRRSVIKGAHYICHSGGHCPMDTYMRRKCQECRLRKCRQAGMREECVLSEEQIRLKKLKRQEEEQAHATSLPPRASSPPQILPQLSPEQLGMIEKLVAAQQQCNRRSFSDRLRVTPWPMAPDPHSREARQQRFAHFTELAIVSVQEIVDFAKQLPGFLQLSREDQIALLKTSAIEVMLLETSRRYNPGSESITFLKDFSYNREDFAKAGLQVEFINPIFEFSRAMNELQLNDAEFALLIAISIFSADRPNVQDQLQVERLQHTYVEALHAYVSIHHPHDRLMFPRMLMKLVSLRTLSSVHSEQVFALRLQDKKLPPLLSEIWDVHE
How it was run: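 Read-out: reporter transcript levels by RT-PCR plus capillary electrophoresis, fluorescence intensity. Transiently transfected HepG2, exogenous NR-GAL4 chimera, GAL4-UAS reporters; 24 h compound exposure. Activity = increase over DMSO negative control.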

[17] = target: Nuclear receptor subfamily 4 group A member 2 (Homo sapiens) (UniProt P43354); assay: ATG_NURR1_TRANS: Attagene TRANS-FACTORIAL HepG2 Assay for human Nuclear Receptor Related Protein 1 (NURR1) (AID 2282985; active = hit-call score of the fitted dose curve at least 0.9, where 1 is the maximum); conditions: HepG2 Attagene TRANS reporter, mRNA readout
Nuclear receptor subfamily 4 group A member 2 (Homo sapiens), sequence (P43354 whole entry, looked up, the tested form may be a part): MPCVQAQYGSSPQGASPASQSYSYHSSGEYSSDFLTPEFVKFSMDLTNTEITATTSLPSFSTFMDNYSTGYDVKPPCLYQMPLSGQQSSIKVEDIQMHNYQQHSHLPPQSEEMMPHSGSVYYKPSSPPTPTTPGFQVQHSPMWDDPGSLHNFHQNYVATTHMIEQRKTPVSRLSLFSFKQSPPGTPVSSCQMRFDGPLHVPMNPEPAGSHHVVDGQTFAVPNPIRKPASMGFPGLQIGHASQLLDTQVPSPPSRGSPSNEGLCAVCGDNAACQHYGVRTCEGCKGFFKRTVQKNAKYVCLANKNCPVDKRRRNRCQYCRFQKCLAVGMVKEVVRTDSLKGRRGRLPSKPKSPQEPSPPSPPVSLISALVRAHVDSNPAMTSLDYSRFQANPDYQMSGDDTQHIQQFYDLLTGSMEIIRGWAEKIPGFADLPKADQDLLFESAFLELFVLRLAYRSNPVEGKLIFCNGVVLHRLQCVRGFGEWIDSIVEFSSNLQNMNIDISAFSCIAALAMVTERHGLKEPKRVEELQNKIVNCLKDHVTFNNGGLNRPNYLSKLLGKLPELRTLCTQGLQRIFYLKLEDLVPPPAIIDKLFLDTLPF
How it was run: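 HepG2 cells transiently transfected with GAL4-UAS reporter units and chimeric NR-Gal4 constructs; chemical exposure 24 h. Reporter mRNA quantified by RT-PCR, fluorescent labelling and capillary electrophoresis; gain of signal fitted relative to DMSO baseline.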

[18] = ATG_NF_kB_CIS: Attagene CIS-FACTORIAL HepG2 Assay for human Nuclear Factor Kappa B (NF-kB) (AID 2282991); conditions: HepG2 Attagene cis-factorial NF-kB reporter mRNA; actives raise or lower the signal
How it was run: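 Multiplexed cis-reporter assay in transiently transfected HepG2. 24 h treatment; RNA isolated, RT-PCR, labelled fragments resolved by CE. DMSO baseline.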

[19] = target: Oxysterols receptor LXR-beta (Homo sapiens) (UniProt P55055); assay: ATG_LXRb_TRANS: Attagene TRANS-FACTORIAL HepG2 Assay for human Liver X Receptor beta (LXRb) (AID 2282981; active = hit-call score of the fitted dose curve at least 0.9, where 1 is the maximum); conditions: HepG2 Attagene TRANS GAL4-LXRb reporter, mRNA
How it was run: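 HepG2 cells transiently transfected with multiple reporter transcription units carrying chimeric NR-Gal4 proteins acting on GAL4-UAS reporters; compound exposure 24 h. Reporter mRNA quantified by RT-PCR, 6-FAM labelling, HpaI digestion and capillary electrophoresis; gain of signal versus DMSO.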

[20] = target: Hepatocyte nuclear factor 4-alpha (Homo sapiens) (UniProt P41235); assay: ATG_HNF4a_TRANS: Attagene TRANS-FACTORIAL HepG2 Assay for human Hepatocyte Nuclear Factor 4 alpha (HNF4a) (AID 2282982; active = hit-call score of the fitted dose curve at least 0.9, where 1 is the maximum); conditions: HepG2 HNF4a transactivation reporter, mRNA readout
How it was run: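 HepG2 cells transiently transfected with multiplexed GAL4-UAS reporter units responsive to chimeric NR-GAL4 proteins; compound exposure 24 h. Reporter mRNA quantified by RT-PCR, 6-FAM labelling, HpaI digestion and capillary electrophoresis; gain of signal versus DMSO baseline.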

Measured: AC50

Nc1ccc2ccccc2c1
not listed: [14] | [15] | [16] | [17] | [18] | [19] | [20]
inactive: all other assays above

O=C(O)C(F)(OC(F)(F)C(F)(F)C(F)(F)F)C(F)(F)F (configuration not stated)
not listed: [11] | [19] | [20]
inactive: all other assays above

CC(C)Nc1ccc(Nc2ccccc2)cc1
active: [9] 8.92 µM | [12] 8.11 µM | [13] 13.2 µM
not listed: [3] | [4] | [11] | [18] | [19] | [20]
inactive: all other assays above

NNC(N)=S
not listed: [2] | [4] | [12] | [13] | [16] | [17] | [20]
inactive: all other assays above

CCCCN(CCCC)N=O
not listed: [2] | [4] | [11] | [17] | [19]
inactive: all other assays above

Oc1ccccc1Br
inactive: [1] | [14] | [15] | [3] | [5] | [6] | [7] | [8] | [18] | [9] | [10]

CC(=O)CCc1ccc2c(c1)OCO2
not listed: [12] | [13] | [14] | [16] | [19] | [20]
inactive: all other assays above

O=C(CBr)OCc1ccccc1
active: [9] 67.8 µM
not listed: [2] | [4] | [12] | [13] | [17] | [19] | [20]
inactive: all other assays above

CC(C)CBr
not listed: [11] | [12] | [13] | [14] | [17] | [19] | [20]
inactive: all other assays above

CCOC(=O)c1ccccc1C(=O)OCC
not listed: [4] | [11] | [15] | [16] | [19] | [20]
inactive: all other assays above

Reference: PubChem BioAssay (EPA / NIEHS)
